The source made the active and inactive calls. Unless noted, how the calls were made is not given here.
What was measured:
[1] = system: Wnt5a (protein binding on small-molecule microarray); test: small molecules binding Wnt5a protein – biophysical, small-molecule microarray, 635/667 nm fluorescence, primary screen (AID 1142); details: 635 nm fluorescence, higher = more signal;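 further: fluorescence read at 667 nm with signal to noise per printed feature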
[2] = ATP-based viability of Huh7 replicon cells – cell-based, CellTiter-Glo luminescence, basal, 48 h, cytotoxicity control for HCV replication inhibitor project, primary screen (AID 1143); details: higher = more signal, called active from +8 up or from −8 down;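 further: Huh7 hepatoma cells carrying a hepatitis C replication reporter with no stimulus; test concentration not given here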
[3] = Pseudomonas biofilm growth suppression – PAO1 strain, BacTiter-Glo luminescence, LB-PBS, primary screen (AID 1144); details: P. aeruginosa PAO1 biofilm, 12 h, higher = more signal
[4] = basal CRE-LacZ reporter activity in PC12 – cell-based, unstimulated, primary screen (AID 1145); details: no forskolin, luminescence, 4.5 h, higher = more signal, called active from +8 up or from −8 down
[5] = forskolin-driven CRE-LacZ activity in PC12 – cell-based, CRE-LacZ reporter, forskolin-stimulated, primary screen (AID 1146); details: luminescence, 4.5 h, higher = more signal, called active from +8 up or from −8 down;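 further: PC12 cells with 6xCRE LacZ reporter stimulated by forskolin 10 µM; beta-galactosidase reporter signal reflecting CREB driven transcription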
[6] = biological target: Streptavidin (Streptomyces avidinii) (UniProt P22629); test: compounds binding control protein streptavidin – biophysical, small-molecule microarray, 635/667 nm fluorescence, artefact control for SMM compound annotation, primary screen (AID 1147); details: higher = more signal;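 further: signal reflects streptavidin binding to arrayed compounds as a control protein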
[7] = probe aInhba binding on compound microarray – biochemical, small-molecule microarray, 635/667 nm fluorescence, primary screen (AID 1148); details: higher = more signal;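 further: score merges 667nm spot fluorescence with signal-to-noise for antibody binding to printed compounds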
[8] = biological target: Torsin-1A (Homo sapiens) (UniProt O14656); test: TOR1A wild-type binding on microarray – cell lysate, small-molecule microarray, lysate, 635/667 nm, primary screen (AID 1149); details: COS7 hTOR1A-WT lysate, 635 nm fluorescence, higher = more signal
[9] = biological target: Torsin-1A (Homo sapiens) (UniProt O14656); test: torsin A mutant lysate binding on microarrays – cell lysate, small-molecule microarray, COS7 lysate, 635/667 nm fluorescence, primary screen (AID 1150); details: COS7 hTOR1A mutant lysate, 635 nm fluorescence, higher = more signal;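 further: score pools 667 nm emission and signal to noise measuring lysate protein binding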
[10] = system: Sonic hedgehog protein (Shh); test: Sonic hedgehog microarray binding compounds – biochemical, small-molecule microarray, 635/667 nm fluorescence, primary screen (AID 1151); details: 635 nm fluorescence, higher = more signal;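 further: Shh protein binding to compounds spotted on small-molecule microarray slides; score combines spot fluorescence intensity with signal-to-noise across triplicate slides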
[11] = optical density shifts of acrAB sulA E. coli – strain DRC41, OD650, 48 h, E. coli filamentation inducer project, primary screen (AID 1152); details: higher = more signal, called active from +8 up or from −8 down;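 further: E. coli MC1000 strain DRC41 lacking acrAB efflux pump and sulA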
[12] = probe aLefty1 binding on compound microarray – biochemical, small-molecule microarray, 635/667 nm fluorescence, primary screen (AID 1153); details: higher = more signal;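 further: score merges spot fluorescence with signal-to-noise ratio from the scanned slide images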
[13] = plasmodial surface anion channel blockers, osmotic lysis – cell-based, P. falciparum Indochina, OD700, 1 h, primary screen (AID 1154); details: P. falciparum Indochina infected RBC osmotic lysis, higher = more signal, called active from +8 up or from −8 down
[14] = plasmodial surface anion channel blockers, osmotic lysis – cell-based, P. falciparum Indochina, OD700, 2 h, primary screen (AID 1155);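 further: lysis reports solute entry through the parasite surface anion channel PSAC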; details: P. falciparum Indochina infected erythrocytes, higher = more signal, called active from +8 up or from −8 down
[15] = changes in parasitized red cell lysis, either direction – P. falciparum Indochina, OD700, 3 h, PSAC antagonist project, primary screen (AID 1156); details: P. falciparum-infected erythrocytes, osmotic lysis, higher = more signal, called active from +8 up or from −8 down
[16] = plasmodial surface anion channel blockers, osmotic lysis – cell-based, P. falciparum Indochina, OD700, 18 h, primary screen (AID 1157); details: P. falciparum Indochina infected erythrocytes, osmotic lysis OD700, 18 h; higher = more signal, called active from +8 up or from −8 down
[17] = S6 kinase pathway phospho-S6 level changes – cell-based, A549, cytoblot, luminescence, serum-stimulated, primary screen (AID 1158); details: 5 h, higher = more signal;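 further: serum-stimulated A549 lung adenocarcinoma cells; signal is phosphorylated S6 detected by cytoblot immunostaining with HRP secondary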
[18] = biological target: NADPH oxidase 2 (Homo sapiens) (UniProt P04839); test: compounds shifting NOX2 Amplex Red fluorescence – cell-based, HEK293-NOX2, PMA-stimulated, NOX inhibitor project, primary screen (AID 1159); details: 45 min, higher = more signal, called active from +8 up or from −8 down; further: test concentration not given here
[19] = biological target: NADPH oxidase 4 (Homo sapiens) (UniProt Q9NPH5); test: compounds shifting NOX4 Amplex Red fluorescence – cell-based, HEK293-NOX4, tetracycline-induced, NOX inhibitor project, primary screen (AID 1160); details: HEK293-NOX4, Amplex Red H2O2 fluorescence, 45 min; higher = more signal, called active from +8 up or from −8 down
[20] = biological target: NADPH oxidase 5 (Homo sapiens) (UniProt Q96PH1); test: compounds shifting NOX5 Amplex Red fluorescence – cell-based, HEK293-NOX5, NOX inhibitor project, primary screen (AID 1161); details: HEK293-NOX5, ionomycin, 45 min, higher = more signal
NADPH oxidase 5 (Homo sapiens), sequence (Q96PH1 whole entry, looked up): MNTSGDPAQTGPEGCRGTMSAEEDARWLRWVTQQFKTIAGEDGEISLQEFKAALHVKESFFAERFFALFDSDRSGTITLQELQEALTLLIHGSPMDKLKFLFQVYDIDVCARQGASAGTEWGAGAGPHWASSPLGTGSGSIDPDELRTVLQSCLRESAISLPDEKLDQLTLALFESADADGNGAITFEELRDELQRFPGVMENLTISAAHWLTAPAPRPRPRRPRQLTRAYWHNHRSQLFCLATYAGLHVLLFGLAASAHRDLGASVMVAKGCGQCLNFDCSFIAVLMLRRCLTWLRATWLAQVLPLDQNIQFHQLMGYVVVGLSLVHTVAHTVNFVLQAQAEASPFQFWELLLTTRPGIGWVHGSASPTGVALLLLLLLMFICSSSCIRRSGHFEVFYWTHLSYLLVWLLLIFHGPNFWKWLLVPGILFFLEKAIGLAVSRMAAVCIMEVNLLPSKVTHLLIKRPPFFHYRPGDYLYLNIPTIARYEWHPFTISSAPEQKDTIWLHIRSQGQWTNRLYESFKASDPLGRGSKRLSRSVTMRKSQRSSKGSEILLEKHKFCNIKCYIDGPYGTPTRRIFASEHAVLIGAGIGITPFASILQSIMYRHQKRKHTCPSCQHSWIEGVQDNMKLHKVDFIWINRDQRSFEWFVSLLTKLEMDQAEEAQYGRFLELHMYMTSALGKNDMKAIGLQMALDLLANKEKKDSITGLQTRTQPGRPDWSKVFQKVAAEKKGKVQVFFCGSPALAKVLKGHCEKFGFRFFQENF

Streptavidin (Streptomyces avidinii), sequence (P22629 whole entry, looked up): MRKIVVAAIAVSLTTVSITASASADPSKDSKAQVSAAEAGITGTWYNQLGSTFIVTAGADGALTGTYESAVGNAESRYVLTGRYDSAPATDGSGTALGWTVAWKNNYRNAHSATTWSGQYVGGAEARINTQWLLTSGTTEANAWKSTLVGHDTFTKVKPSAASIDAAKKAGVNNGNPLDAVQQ
NADPH oxidase 2 (Homo sapiens), sequence (P04839 whole entry, looked up): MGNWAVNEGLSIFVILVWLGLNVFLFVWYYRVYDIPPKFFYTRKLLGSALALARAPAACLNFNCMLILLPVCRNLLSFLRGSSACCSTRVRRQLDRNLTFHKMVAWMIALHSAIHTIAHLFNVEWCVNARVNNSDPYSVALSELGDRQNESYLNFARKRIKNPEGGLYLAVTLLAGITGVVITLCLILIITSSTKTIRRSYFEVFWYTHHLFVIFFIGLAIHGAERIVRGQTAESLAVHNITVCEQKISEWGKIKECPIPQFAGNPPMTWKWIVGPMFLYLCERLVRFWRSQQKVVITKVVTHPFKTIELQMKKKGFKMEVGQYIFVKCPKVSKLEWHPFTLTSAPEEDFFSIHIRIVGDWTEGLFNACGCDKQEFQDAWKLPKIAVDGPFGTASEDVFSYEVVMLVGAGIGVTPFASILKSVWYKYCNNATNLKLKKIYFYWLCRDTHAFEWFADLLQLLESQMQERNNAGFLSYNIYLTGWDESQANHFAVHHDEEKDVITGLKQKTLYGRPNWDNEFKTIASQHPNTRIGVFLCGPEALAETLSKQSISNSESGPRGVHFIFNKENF
Torsin-1A (Homo sapiens), sequence (O14656 whole entry, looked up): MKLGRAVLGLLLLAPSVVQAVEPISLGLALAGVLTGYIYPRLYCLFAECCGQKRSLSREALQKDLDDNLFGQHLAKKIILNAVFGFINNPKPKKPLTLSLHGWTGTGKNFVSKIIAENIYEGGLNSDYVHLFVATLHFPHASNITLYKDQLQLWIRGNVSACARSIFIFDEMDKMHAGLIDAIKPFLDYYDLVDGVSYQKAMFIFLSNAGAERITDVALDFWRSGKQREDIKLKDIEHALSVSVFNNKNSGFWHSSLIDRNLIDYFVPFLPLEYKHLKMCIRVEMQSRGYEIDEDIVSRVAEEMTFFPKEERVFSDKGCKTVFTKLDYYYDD
NADPH oxidase 4 (Homo sapiens), sequence (Q9NPH5 whole entry, looked up): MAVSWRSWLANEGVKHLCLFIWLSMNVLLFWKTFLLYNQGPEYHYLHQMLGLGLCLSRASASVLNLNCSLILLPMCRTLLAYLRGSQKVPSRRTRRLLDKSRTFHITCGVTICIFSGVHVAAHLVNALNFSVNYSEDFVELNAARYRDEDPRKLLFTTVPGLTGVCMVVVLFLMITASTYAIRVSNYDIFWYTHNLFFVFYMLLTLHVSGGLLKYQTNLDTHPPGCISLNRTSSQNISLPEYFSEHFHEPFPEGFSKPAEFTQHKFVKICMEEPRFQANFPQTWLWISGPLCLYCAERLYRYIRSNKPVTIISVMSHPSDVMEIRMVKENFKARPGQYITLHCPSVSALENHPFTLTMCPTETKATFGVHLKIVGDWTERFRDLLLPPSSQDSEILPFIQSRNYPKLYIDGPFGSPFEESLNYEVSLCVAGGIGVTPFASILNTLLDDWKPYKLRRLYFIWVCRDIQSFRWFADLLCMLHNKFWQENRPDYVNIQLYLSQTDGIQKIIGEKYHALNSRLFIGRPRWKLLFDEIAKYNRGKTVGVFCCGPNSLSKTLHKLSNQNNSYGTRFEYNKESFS

Row | SMILES | composite z-score [1] | z-score [2] | z-score [3] | z-score [4] | z-score [5] | composite z-score [6] | composite z-score [7] | composite z-score [8] | composite z-score [9] | composite z-score [10] | z-score [11] | composite z-score [12] | z-score [13] | z-score [14] | z-score [15] | z-score [16] | z-score [17] | z-score [18] | z-score [19] | z-score [20]
1 | COCCCNC(=O)[C@@]1(C)c2ccccc2C(=O)N(Cc2ccc(OC(F)(F)F)cc2)[C@H]1c1ccc(CO)cc1 | -0.0685 | -1.27 (inactive) | -0.27 (inactive) | 0.585 (inactive) | -0.0912 (inactive) | -0.773 | 0.185 | 0.13 | -0.17 | -0.32 | 0.906 (inactive) | -0.191 | 2.23 (inactive) | 0.123 (inactive) | 1.06 (inactive) | -0.0648 (inactive) | -0.459 | -0.599 (inactive) | 1.18 (inactive) | 0.247
2 | CO[C@H]1COC(=O)CC=C[C@H](C)[C@@H](NS(=O)(=O)c2ccc(C)cc2)COC(=O)CC=C[C@@H]1C | 0.0341 | -1.82 (inactive) | -0.63 (inactive) | -0.971 (inactive) | -0.562 (inactive) | -0.0767 | -0.127 | 0.693 | 0.722 | 0.936 | -1.05 (inactive) | -0.194 | 0.0723 (inactive) | -1.13 (inactive) | 0.157 (inactive) | -0.592 (inactive) | 5.19 | 0.0288 (inactive) | 0.256 (inactive) | 0.622
3 | CCc1cc2c(nc1CC)CCN(CCC(C)=NOC[C@@H](O)COCc1ccco1)C2 | 0.391 | -0.112 (inactive) | 0.132 (inactive) | 2.16 (inactive) | 0.785 (inactive) | 0.536 | 0.149 | 3.95 | 3.64 | 2.31 | 0.538 (inactive) | 1.09 | 2.3 (inactive) | -0.0282 (inactive) | 0.0761 (inactive) | 0.147 (inactive) | -0.659 | -0.566 (inactive) | 0.162 (inactive) | 1.84
4 | CCOC(=O)NN=C1C[C@@H](O)[C@@H](O)[C@@H]2[C@@H]3C(=O)N(CC)C(=O)[C@@H]3CC[C@@H]12 | -0.0087 | 0.225 (inactive) | -0.0164 (inactive) | -0.205 (inactive) | 0.104 (inactive) | -0.124 | -0.324 | 0.0252 | -0.0727 | 0.784 | -0.562 (inactive) | 0.0053 | -0.485 (inactive) | -0.246 (inactive) | -0.493 (inactive) | -0.336 (inactive) | 0.123 | -1.43 (inactive) | 0.0593 (inactive) | -0.641
5 | COc1ccc(O[C@H]2C=C[C@@H](c3ccccc3)O[C@@H]2COC(=O)CCC(C)=NOCC[C@@H]2C=C[C@H](OC(C)=O)[C@@H](COC(C)=O)O2)cc1 | -0.0096 | -1.06 (inactive) | 0.57 (inactive) | 0.918 (inactive) | 0.378 (inactive) | 0.0903 | -0.0736 | 1.56 | 0.43 | 0.661 | -0.445 (inactive) | -0.0176 | 8.07 (active) | 1.2 (inactive) | 1 (inactive) | 0.588 (inactive) | -0.268 | -1.64 (inactive) | -0.327 (inactive) | -2.19
6 | CC(C)NC(=O)[C@@]1(c2ccc([N+](=O)[O-])cc2)CC(=O)N(CC23CC4CC(CC(C4)C2)C3)[C@@H]1c1ccc(CO)cc1I | 0.492 | -5.69 (inactive) | 0.017 (inactive) | 0.531 (inactive) | 0.0456 (inactive) | 0.131 | 0.0435 | 0.484 | 0.369 | 0.746 | -0.805 (inactive) | 0.167 | 18.8 (active) | 5.45 (inactive) | 1.59 (inactive) | 1.28 (inactive) | 0.018 | 2.19 (inactive) | 0.215 (inactive) | 1.35
7 | COc1ccc([Si](C)(C)[C@H]2[C@H](CCO)O[C@@]3(C(=O)N(Cc4cccc(NC(=O)[C@H](C)O)c4)c4ccccc43)[C@@H]2C)cc1 | 0.209 | -7.96 (inactive) | -1.52 (inactive) | 3.1 (inactive) | -0.878 (inactive) | 0.394 | -0.0468 | 0.715 | 0.916 | 1.98 | 0.868 (inactive) | 0.19 | 19.7 (active) | 5.46 (inactive) | 0.334 (inactive) | 1.8 (inactive) | 0.993 | -4.7 (inactive) | 0.621 (inactive) | -1.31
8 | CCOC(=O)[C@H](Cc1ccccc1)NC(=O)CCC1CC(OC(=O)NCc2ccc3c(c2)OCO3)CC2(CCCC(COC(=O)NCc3ccccc3)O2)O1 (stereo not given in full) | 0.0594 | -0.256 (inactive) | -0.971 (inactive) | -0.155 (inactive) | 0.807 (inactive) | 1.13 | -0.168 | 0.0156 | 0.28 | 0.944 | 0.0722 (inactive) | -0.101 | 0.0765 (inactive) | 0.979 (inactive) | -1.37 (inactive) | 0.565 (inactive) | -0.0074 | -0.988 (inactive) | 0.852 (inactive) | 0.562
